This is part of a sample that, as a whole, favours compounds with a hit. Of some 79,000 tested, about 15% had one in any assay. The source made the active and inactive calls. No stated cut-off is given here; in the data, active means growth inhibition above about 70%; inactive means the rest.
Tests used:
[1] = NCI Yeast Anticancer Drug Screen. Data for the rad50 strain (AID 155);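 further: 0% = growth of vehicle-only cultures of the same strain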; details: S. cerevisiae rad50 strain growth inhibition; at 50.0 µM; active compounds read high
In short: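 Cells are treated with compound, grown, and their growth is then scored against vehicle-only cultures of the same repair-deficient yeast strain.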

[2] = NCI Yeast Anticancer Drug Screen. Data for the mec2-1 strain (AID 157); details: S. cerevisiae mec2-1 strain, at 50.0 µM, active compounds read high
In short: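 Using mec2-1 yeast: add compound, measure growth, express inhibition versus vehicle-treated cultures.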

[3] = NCI Yeast Anticancer Drug Screen. Data for the sgs1 mgt1 strain (AID 161);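 further: 0% = growth of cultures given vehicle only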; details: S. cerevisiae sgs1 mgt1 strain, at 50.0 µM, active compounds read high
In short: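 Yeast cells carrying a defined DNA-repair defect were exposed to test compounds. Growth inhibition was measured relative to vehicle-treated controls.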

[4] = NCI Yeast Anticancer Drug Screen. Data for the cln2 rad14 strain (AID 165);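 further: 0% = growth equal to vehicle treated cultures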; details: S. cerevisiae cln2 rad14 strain, at 50.0 µM, active compounds read high
In short: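 Yeast strain cln2 rad14, bearing defects in cell cycle control and DNA repair, serves as the test system; values reflect growth inhibition compared with vehicle.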

[5] = NCI Yeast Anticancer Drug Screen. Data for the bub3 strain (AID 167); details: S. cerevisiae bub3 mutant strain, at 50.0 µM, active compounds read high
In short: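 Part of a panel of yeast mutants defective in DNA damage repair or cell cycle regulation. Each strain is grown with compound, and inhibition is calculated relative to solvent-treated cultures.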

[6] = NCI Yeast Anticancer Drug Screen. Data for the mlh1 rad18 strain (AID 175); details: S. cerevisiae mlh1 rad18 strain growth inhibition; at 50.0 µM; active compounds read high
In short: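 Steps: expose repair-defective yeast to compound; measure growth; express inhibition against vehicle-treated controls.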

Measured: growth inhibition

C/C(=N\NC(N)=O)c1ccc(Cl)c(-n2cccc2)c1
inactive: [1] 12.3% | [2] 3.65% | [3] 32.7% | [4] 14.3% | [5] 32.1% | [6] 31.2%

COc1ccc2c(ccc3[nH]c4c(C)cnc(NCCCN(C)C)c4c32)c1
inactive: [1] -16.6% | [2] -7.6% | [3] -2.7% | [4] -3.55% | [5] 4.05% | [6] -7.85%

CCOC(=O)c1c([N+](=O)[O-])cnn1C1OC(COC(C)=O)C(OC(C)=O)C1OC(C)=O (stereo unspecified)
inactive: [1] 6.4% | [2] -2% | [3] 4.6% | [4] 15.2% | [5] 7.9% | [6] 6.85%

CC(Oc1ccc(Br)cc1Br)C(=O)O (stereo unspecified)
inactive: [1] 4.1% | [2] -16.2% | [3] 1.2% | [4] 23.2% | [5] -14.5% | [6] 19.1%

CCC(=O)c1ccc([N+](=O)[O-])cc1
inactive: [1] -14.2% | [2] -18.2% | [3] -24.7% | [4] -59.4% | [5] 1.95% | [6] -10.2%

COc1ccc(CC(=O)NCCc2ccc(OC)c(OC)c2)cc1Br
inactive: [1] 12.2% | [2] -4.85% | [3] -3.8% | [4] 8.35% | [5] 8.8% | [6] 2.6%

CC(=O)CC(=O)NCCCc1ccccc1
inactive: [1] -18.8% | [2] -33.4% | [3] -21.6% | [4] 3.5% | [5] -6.9% | [6] -11.9%

COc1ccc(C(=O)c2ccccc2)cc1OC
inactive: [1] 2.95% | [2] 13.8% | [3] -4.25% | [4] -21.4% | [5] -1.2% | [6] -7.85%

CCOC(=O)c1nc(-c2ccccc2)c(-c2ccccc2)c(-c2ccccc2)c1C
inactive: [1] -24.6% | [2] -2.55% | [3] 10.2% | [4] -36.9% | [5] -0.6% | [6] -4.85%

O=[N+]([O-])c1ccc(-c2csc(Nc3ccccn3)n2)o1
inactive: [2] 38.3% | [4] 31.4% | [5] 40.8%
active: [1] 81.1% | [3] 84.7% | [6] 92.5%

CCOc1ccc(/C(O)=C/c2nc3ccccc3nc2/C=C(\O)c2ccc(OCC)cc2)cc1
inactive: [1] -2.1% | [2] -13.7% | [3] 16.4% | [4] -0.75% | [5] 36% | [6] 13.6%

CC(=O)c1c(C)c(C)c(=O)n(C/C=C(\C)CCC=C(C)C)c1O
active: [1] 98% | [2] 99% | [3] 98.7% | [4] 97.4% | [5] 98.3% | [6] 98.1%

Cc1ccc([N+](=O)[O-])cc1NC(=O)NCCO
inactive: [1] 1.15% | [2] 1.6% | [3] -6.3% | [4] -71% | [5] 1% | [6] -1.75%

CC(O)(C(=O)O)c1ccccc1O (stereo unspecified)
inactive: [1] -1.1% | [2] 1.7% | [3] 2.05% | [4] 3.3% | [5] 6.1% | [6] 6.75%

COC(=O)C1CC23CCCC12CC3 (stereo unspecified)
inactive: [1] 21.6% | [2] -1.25% | [3] 2.3% | [4] -66.7% | [5] 8.05% | [6] -7.05%

CCOC(=O)c1nc2ccc(C(F)(F)F)cc2[nH]c1=O
inactive: [1] -23.9% | [2] -14.2% | [3] -17.4% | [4] -47.2% | [5] -11.8% | [6] -10%

CC1(C)c2ccccc2-c2nc3ccccc3nc2C1O (stereo unspecified)
inactive: [1] 4.65% | [2] 18.8% | [3] -8% | [4] -14% | [5] 1.95% | [6] -9.7%

NC1(N)ON(c2ccc(C=O)cc2)C(c2ccc([N+](=O)[O-])cc2)S1 (stereo unspecified)
inactive: [1] 18.3% | [2] 8.45% | [3] 11% | [4] 16.3% | [5] -0.7% | [6] 16.7%

CC(=O)OC(C(=O)Nc1nncs1)c1ccccc1 (stereo unspecified)
inactive: [1] 7.05% | [2] -22.9% | [3] 7.25% | [4] 8.05% | [5] 11.2% | [6] 18.1%

Cc1cc2nn(C3CCCCO3)nc2cc1C (stereo unspecified)
inactive: [1] 1.75% | [2] -20.4% | [3] -21.6% | [4] -25.4% | [5] 8.05% | [6] -46.8%

Oc1ccc(Cl)cc1C=Nc1cnc2ccccc2c1
inactive: [1] -14.6% | [2] 24.9% | [3] 1.95% | [4] -10.9% | [5] 9.1% | [6] 17.4%

COC(=O)C1CCC(=O)CC1
inactive: [1] -1% | [2] -0.35% | [3] -9.9% | [4] -19.9% | [5] 2.4% | [6] -3.15%

COc1ccc(CCN2C(CC(=O)c3ccccc3)CCCC2CC(=O)c2ccccc2)cc1 (stereo unspecified)
inactive: [1] -29.6% | [2] -29.1% | [3] -23.8% | [4] -0.8% | [5] -17.5% | [6] -18.7%

C/C(C=C(C#N)C#N)=C\c1ccccc1
inactive: [1] 25.3% | [2] 11.3% | [3] -5.7% | [4] 14.2% | [5] 36.9% | [6] 17.6%

Nc1nc(N)c2c(n1)CCC(CNc1ccc(C(=O)NC(CCC(=O)O)C(=O)O)cc1)C2 (stereo unspecified)
inactive: [1] 23.6% | [2] 30.6% | [3] 38.3% | [4] 40.2% | [5] -3.8% | [6] 29.7%

CCC(OC(C)=O)c1ccccc1 (stereo unspecified)
inactive: [1] 12.8% | [2] 17.2% | [3] 11.5% | [4] 6.45% | [5] 27.4% | [6] 1.5%

CC(C)=CC(=O)OC1C2C(C)=CC(=O)C(O)C2(C)C2C3(O)OCC24C(CC(=O)OC14)C(C)C3O (stereo unspecified)
active: [1] 91.6% | [2] 92.4% | [3] 91.5% | [4] 91% | [5] 90.8% | [6] 91.2%

COC(=O)c1cc2c3c(ccc2[nH]1)N(C(=O)c1cc2c4c(ccc2[nH]1)N(C(=O)c1cc2c5c(ccc2[nH]1)N(C(N)=O)CC5)CC4)CC3
inactive: [1] 18.8% | [2] 5.05% | [3] -2.05% | [4] 15.7% | [5] 29.8% | [6] 11.9%

CCCCCCCCCC1(C(=O)OCC)OC1(C)C (stereo unspecified)
inactive: [1] 8.55% | [2] -15.8% | [3] 5.75% | [4] 10.5% | [5] 15.2% | [6] -11.8%

O=Cc1c[nH]c2ccccc12
inactive: [1] -7.7% | [2] 9.95% | [3] 22.8% | [4] -15.6% | [5] 1.85% | [6] 6.25%

CN(C)C(=S)Oc1ccc([N+](=O)[O-])cc1Cl
inactive: [1] 17.9% | [2] 6.95% | [3] 4.95% | [4] 19.4% | [5] -3.3% | [6] 29.3%

Cc1c([N+](=O)[O-])cc(C(C)(C)C)c(OC(=O)CCl)c1[N+](=O)[O-]
active: [1] 99.5% | [2] 99.7% | [3] 99.6% | [4] 99.2% | [5] 99.4% | [6] 99.5%

Cc1nnnn1[C@H]1C(C#N)CC2[C@@H]3CCC4=Cc5nnnn5CC[C@]4(C)C3CC[C@@]21C (stereo partly specified)
inactive: [1] 23.3% | [2] 27.4% | [3] 23% | [4] 16.6% | [5] 13.2% | [6] 25.2%

Cc1ncc([N+](=O)[O-])n1CCNCCCn1ccnc1[N+](=O)[O-]
inactive: [1] -9.9% | [2] -7.25% | [3] -17.4% | [4] -9.3% | [5] -9.7% | [6] -44%

CC1N=C(SCc2ccc(Cl)cc2)N2C(C)N=C(SCc3ccc(Cl)cc3)N12 (stereo unspecified)
inactive: [1] -12.7% | [2] -40% | [3] 5.8% | [4] 2.7% | [5] 5.6% | [6] -6.95%

COc1ccc(C(=O)/C=C/c2cc(C(C)(C)C)c(O)c(C(C)(C)C)c2)cc1
inactive: [1] 17.4% | [2] -1.2% | [3] 14.6% | [4] 25.4% | [5] 7.8% | [6] 18.2%

COc1ccccc1Cn1nc(OC)c2cc([N+](=O)[O-])ccc21
inactive: [1] 27.6% | [2] 30.6% | [3] -6.1% | [4] 2.05% | [5] -17.9% | [6] -64.7%

CCC1(O)CC2CN(CCc3c([nH]c4ccccc34)C(C(=O)OC)(c3cc4c(cc3OC)N(C)C3C(O)(C(N)=O)C(O)C5(CC)C=CCN6CCC43C65)C2)C1 (stereo unspecified) (tested in a mixture with another compound)
inactive: [1] -2.3% | [2] -21.1% | [3] -0.35% | [4] 2.7% | [5] 1.05% | [6] 20.7%

CNC(=O)C1CCCN1C(=O)C(Cc1cnc[nH]1)NC(=O)C1CCC(=O)N1 (stereo unspecified)
inactive: [1] -21.2% | [2] -13.9% | [3] -11.6% | [4] 11.9% | [5] -14.1% | [6] -16.8%

O=C(O)C(CS)(c1ccccc1)c1ccccc1
inactive: [1] 0.65% | [2] 8.25% | [3] 7.7% | [4] 5.95% | [5] -2.85% | [6] 11.4%

CCCc1cc(OC(=O)c2c(O)cc(OC)cc2CCC)cc(O)c1C(=O)O
inactive: [1] 35.1% | [2] 44.1% | [3] 15.9% | [4] 49.2% | [5] 32% | [6] 24.5%

From PubChem BioAssay (NCI)
